Measurements reported in PubChem BioAssay.
For some of these results: Entries with a potency or affinity are not part of this list. The source made the active and inactive calls. Unless noted, the rule behind the calls is not given here.

What was measured:
[1] = antimalarial activity against Dd2 strain (AID 2302;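 active = growth inhibition above 50% at the single 2 µM test dose, taken to imply half-maximal potency below 2 µM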;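 note: 0% = DMSO untreated growth and 100% = chloroquine plus artemisinin killed control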); conditions: P. falciparum Dd2 in RBCs, LDH growth readout, 72 h; at 2 µM; hits give high values
[2] = HepG2 cytotoxicity, primary screen, cytotoxicity control for P. falciparum antimalarial project, cell-based, ATP luminescence (AID 2303;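 active = inhibition above 50%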;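 note: 0% = DMSO wells and 100% = digitonin-killed cells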); conditions: HepG2 viability, 24-48 h, at 10 µM, hits give high values
[3] = molecular target: L-lactate dehydrogenase (Plasmodium falciparum (isolate CDC / Honduras)) (UniProt Q27743); assay: PfLDH activity inhibition – cell lysate, 3D7 strain, counter-screen for P. falciparum growth inhibition project (AID 2304);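 note: 0% = vehicle and 100% = reference inhibitor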; conditions: P. falciparum 3D7 crude extract, LDH APAD/NBT absorbance; at 2 µM; hits give high values
Sequence of L-lactate dehydrogenase (Plasmodium falciparum (isolate CDC / Honduras)) (Q27743 whole entry, looked up): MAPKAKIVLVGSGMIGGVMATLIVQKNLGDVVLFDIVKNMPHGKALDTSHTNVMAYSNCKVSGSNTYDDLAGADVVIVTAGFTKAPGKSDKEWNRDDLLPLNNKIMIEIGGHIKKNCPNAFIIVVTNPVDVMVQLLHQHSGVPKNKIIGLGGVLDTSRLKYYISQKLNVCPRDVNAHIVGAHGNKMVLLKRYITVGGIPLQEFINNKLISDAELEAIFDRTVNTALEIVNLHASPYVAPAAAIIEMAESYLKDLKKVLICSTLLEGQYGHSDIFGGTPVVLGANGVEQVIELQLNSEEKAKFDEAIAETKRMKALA

[4] = inhibition of 3D7 malaria parasite growth – strain 3D7 (AID 2306);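 note: 0% = DMSO wells and 100% = chloroquine plus artemisinin control wells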; conditions: P. falciparum 3D7 erythrocytic growth, LDH absorbance, 72 h; at 2 µM; hits give high values
[5] = molecular target: Calcium-dependent protein kinase 1 (Plasmodium falciparum (isolate 3D7)) (UniProt P62344); assay: PfCDPK1 kinase inhibitors, biochemical, TCAMS library (AID 1159585; cut-off not given, nearly all actives have IC50 up to about 0.98 µM;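 note: inhibitors leave more ATP so luminescence rises with inhibition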); conditions: recombinant PfCDPK1, Kinase-Glo ATP depletion luminescence
Sequence of Calcium-dependent protein kinase 1 (Plasmodium falciparum (isolate 3D7)) (P62344 whole entry, looked up): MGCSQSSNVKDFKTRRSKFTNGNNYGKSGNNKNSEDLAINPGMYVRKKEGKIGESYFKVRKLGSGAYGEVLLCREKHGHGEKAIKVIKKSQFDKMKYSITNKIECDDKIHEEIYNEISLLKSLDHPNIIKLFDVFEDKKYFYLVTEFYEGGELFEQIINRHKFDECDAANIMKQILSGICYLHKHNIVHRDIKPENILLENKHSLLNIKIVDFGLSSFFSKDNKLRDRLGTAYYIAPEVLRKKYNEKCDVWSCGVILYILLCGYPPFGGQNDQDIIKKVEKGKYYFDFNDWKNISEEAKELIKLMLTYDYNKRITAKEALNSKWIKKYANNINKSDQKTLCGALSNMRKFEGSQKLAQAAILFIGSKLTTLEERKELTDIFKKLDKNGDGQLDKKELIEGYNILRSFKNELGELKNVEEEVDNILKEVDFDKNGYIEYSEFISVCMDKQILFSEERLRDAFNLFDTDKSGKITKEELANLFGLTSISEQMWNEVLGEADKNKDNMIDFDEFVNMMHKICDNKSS

[6] = molecular target: Plasmodium falciparum protein kinase 6 (PK6, PF3D7_1337100) (UniProt Q8IDW1); assay: PfPK6 kinase inhibitors, biochemical, TCAMS library (AID 1159586); conditions: recombinant PfPK6, Kinase-Glo ATP depletion luminescence
Sequence of Plasmodium falciparum protein kinase 6 (PK6, PF3D7_1337100) (Q8IDW1 1-305): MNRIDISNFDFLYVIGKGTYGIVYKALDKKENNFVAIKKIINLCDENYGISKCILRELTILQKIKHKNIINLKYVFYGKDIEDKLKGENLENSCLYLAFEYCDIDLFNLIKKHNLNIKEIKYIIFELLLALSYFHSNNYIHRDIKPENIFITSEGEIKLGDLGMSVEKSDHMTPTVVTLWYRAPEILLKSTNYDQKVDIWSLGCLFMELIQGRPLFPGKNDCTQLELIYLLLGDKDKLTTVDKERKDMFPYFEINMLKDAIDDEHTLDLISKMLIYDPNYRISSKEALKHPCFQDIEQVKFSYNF

[7] = molecular target: Protein kinase 7 (PK7), Plasmodium falciparum 3D7 (PF3D7_0213400) (UniProt Q7YTF7); assay: inhibition of Plasmodium PK7 catalytic activity – biochemical, TCAMS antimalarial set, Kinase-Glo luminescence (AID 1159587); conditions: recombinant PfPK7, Kinase-Glo ATP depletion luminescence
Sequence of Protein kinase 7 (PK7), Plasmodium falciparum 3D7 (PF3D7_0213400) (Q7YTF7 1-343): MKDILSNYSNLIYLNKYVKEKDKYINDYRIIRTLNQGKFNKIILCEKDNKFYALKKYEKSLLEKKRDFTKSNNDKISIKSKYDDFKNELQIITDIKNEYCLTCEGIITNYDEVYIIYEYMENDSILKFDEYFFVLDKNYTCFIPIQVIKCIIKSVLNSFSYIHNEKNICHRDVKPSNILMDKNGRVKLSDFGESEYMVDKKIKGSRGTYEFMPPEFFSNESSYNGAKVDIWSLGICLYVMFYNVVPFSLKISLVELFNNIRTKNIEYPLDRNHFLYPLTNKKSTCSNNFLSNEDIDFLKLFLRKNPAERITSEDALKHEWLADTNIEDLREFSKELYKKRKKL

[8] = molecular target: Calcium-dependent protein kinase 4 (Plasmodium falciparum (isolate 3D7)) (UniProt Q8IBS5); assay: PfCDPK4 kinase inhibitors, biochemical, TCAMS library (AID 1159588; cut-off not given, nearly all actives have IC50 up to about 0.91 µM); conditions: recombinant PfCDPK4, Kinase-Glo ATP depletion luminescence
Sequence of Calcium-dependent protein kinase 4 (Plasmodium falciparum (isolate 3D7)) (Q8IBS5 whole entry, looked up): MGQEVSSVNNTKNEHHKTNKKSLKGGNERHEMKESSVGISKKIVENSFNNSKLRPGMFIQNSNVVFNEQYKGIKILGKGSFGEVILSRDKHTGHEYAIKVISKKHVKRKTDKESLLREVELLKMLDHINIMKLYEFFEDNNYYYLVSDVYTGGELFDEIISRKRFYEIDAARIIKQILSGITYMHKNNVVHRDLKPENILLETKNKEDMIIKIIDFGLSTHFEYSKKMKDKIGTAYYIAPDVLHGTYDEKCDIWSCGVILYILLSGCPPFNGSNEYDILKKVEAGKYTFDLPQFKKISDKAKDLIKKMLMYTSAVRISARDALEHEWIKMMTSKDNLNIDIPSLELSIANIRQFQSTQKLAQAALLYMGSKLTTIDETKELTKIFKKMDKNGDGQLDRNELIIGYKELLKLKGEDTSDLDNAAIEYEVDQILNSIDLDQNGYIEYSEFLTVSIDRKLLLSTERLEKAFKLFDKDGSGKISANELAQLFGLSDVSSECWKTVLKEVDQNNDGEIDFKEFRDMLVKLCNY

CC(C)N1CCC(NC(=O)N2CCCN(c3ncnc4cc(-c5ccc(Cl)cc5)sc34)CC2)CC1
active: growth inhibition [4] 81%
inactive: growth inhibition [1] 7% | inhibition [2] 6% | inhibition [3] 7% | outcome [5] | outcome [6] | outcome [7] | outcome [8]

CCOc1ccc(Nc2cc(C)nc(Nc3ccc(OCC)cc3)n2)cc1
inactive: growth inhibition [1] 49% | inhibition [2] 3% | inhibition [3] 8% | outcome [5] | outcome [6] | outcome [7] | outcome [8]
active: growth inhibition [4] 101%

NC1=NC2(CCCCC2)N(Cc2ccc(Cl)c(Cl)c2)C(N)=N1
inactive: inhibition [2] 22% | inhibition [3] -3% | outcome [5] | outcome [6] | outcome [7] | outcome [8]
active: growth inhibition [1] 76% | growth inhibition [4] 86%

COc1ccc(Cn2cncc2CN(CCC(C)C)C(=O)c2ccc(Cl)nc2Cl)cc1
inactive: inhibition [2] 19% | inhibition [3] -1% | outcome [5] | outcome [6] | outcome [7] | outcome [8]
active: growth inhibition [1] 61% | growth inhibition [4] 87%

NCc1cccc(-c2ccc(CNC3CCN(Cc4ccccc4)CC3)cc2)c1
active: growth inhibition [4] 95%
inactive: growth inhibition [1] 3% | inhibition [2] 2% | inhibition [3] 0% | outcome [5] | outcome [6] | outcome [7] | outcome [8]

NOCCCOc1ccccc1
inactive: growth inhibition [1] -4% | inhibition [2] 20% | inhibition [3] -4% | outcome [5] | outcome [6] | outcome [7] | outcome [8]
active: growth inhibition [4] 100%

Oc1ccc(CCCNc2nc(NCc3cccc4ccccc34)nc(NC3CCNCC3)n2)cc1
inactive: growth inhibition [1] -3% | inhibition [2] 8% | inhibition [3] 1% | outcome [5] | outcome [6] | outcome [7] | outcome [8]
active: growth inhibition [4] 91%

COc1cc2nc(NCc3nc4ccccc4[nH]3)nc(N)c2cc1OC
active: growth inhibition [4] 97%
inactive: growth inhibition [1] 10% | inhibition [2] 3% | inhibition [3] -2% | outcome [5] | outcome [6] | outcome [7] | outcome [8]

CNCCNCc1cccc(-c2ccc(-c3nc4ccccc4[nH]3)s2)c1
inactive: growth inhibition [1] 9% | inhibition [2] 8% | inhibition [3] 0% | outcome [5] | outcome [6] | outcome [7] | outcome [8]
active: growth inhibition [4] 99%

CN1CCN(CCNc2c3ccccc3nc3c2ccc2ccccc23)CC1
active: growth inhibition [1] 66% | inhibition [2] 76% | growth inhibition [4] 101%
inactive: inhibition [3] -6% | outcome [5] | outcome [6] | outcome [7] | outcome [8]

O=C(Nc1ccc(-c2cccc(-c3nc4ccc(F)cc4[nH]3)c2)cc1)Nc1ccsc1
inactive: inhibition [2] 34% | inhibition [3] 5% | outcome [5] | outcome [6] | outcome [7] | outcome [8]
active: growth inhibition [1] 51% | growth inhibition [4] 101%

CN(C)C(=O)c1cc(CNCc2ccccc2)ccc1-c1cccc(CNCc2ccc(-c3ccccc3)cc2)c1
active: growth inhibition [4] 90%
inactive: growth inhibition [1] 12% | inhibition [2] 27% | inhibition [3] -3% | outcome [5] | outcome [6] | outcome [7] | outcome [8]

NC(=O)c1cccc(Nc2nccc(Nc3ccc(Oc4ccc5ccccc5c4)cc3)n2)c1
inactive: growth inhibition [1] 31% | inhibition [2] 15% | inhibition [3] 5% | outcome [5] | outcome [6] | outcome [7] | outcome [8]
active: growth inhibition [4] 96%

COc1ccc(-c2nc(NC(=O)COc3ccc(C(C)=O)cc3)sc2C)cc1
active: growth inhibition [1] 58% | growth inhibition [4] 98%
inactive: inhibition [2] -2% | inhibition [3] 2% | outcome [5] | outcome [6] | outcome [7] | outcome [8]

Cc1cc(N)cc2[nH]c(-c3ccc(N)cc3)nc12
active: growth inhibition [1] 75% | growth inhibition [4] 96%
inactive: inhibition [2] -7% | inhibition [3] -11% | outcome [5] | outcome [6] | outcome [7] | outcome [8]

CC(C)c1ncc(-c2ccncc2)c(C2CCC(CNC(=O)c3cccnc3)CC2)n1 (stereo not drawn)
inactive: inhibition [2] -14% | inhibition [3] 1% | outcome [5] | outcome [6] | outcome [7] | outcome [8]
active: growth inhibition [1] 88% | growth inhibition [4] 89%

Cc1[nH]c(C)c(-c2ccc(Br)cc2)c(=O)c1Br
active: growth inhibition [1] 95% | growth inhibition [4] 98%
inactive: inhibition [2] 9% | inhibition [3] 6% | outcome [5] | outcome [6] | outcome [7] | outcome [8]

Cc1ccc(F)c(OC2CCN(c3ccc(C(=O)NC4CC4)cn3)CC2)c1
inactive: inhibition [2] 10% | inhibition [3] -2% | outcome [5] | outcome [6] | outcome [7] | outcome [8]
active: growth inhibition [1] 72% | growth inhibition [4] 92%

Cc1cnc(N2CCN(CC3CCN(C)CC3)CC2)nc1Oc1ccc(-n2ccnc2)cc1
active: growth inhibition [1] 66% | growth inhibition [4] 99%
inactive: inhibition [2] 9% | inhibition [3] -3% | outcome [5] | outcome [6] | outcome [7] | outcome [8]

CC(C)(C)c1ccc(NC(=O)c2ccc(CN3CCCN(Cc4cccc(O)c4)CC3)cc2)cc1
active: growth inhibition [1] 62% | inhibition [2] 54% | growth inhibition [4] 102%
inactive: inhibition [3] 1% | outcome [5] | outcome [6] | outcome [7] | outcome [8]

COc1ccc2nc(N(CCCn3ccnc3)C(=O)C=Cc3cccs3)sc2c1
inactive: growth inhibition [1] 26% | inhibition [2] 8% | inhibition [3] -3% | outcome [5] | outcome [6] | outcome [7] | outcome [8]
active: growth inhibition [4] 92%

O=C(Nc1ccc2c(c1)CCN2C1CCN(Cc2csc3ccccc23)C1)c1ccco1 (stereo not drawn)
active: growth inhibition [1] 95% | growth inhibition [4] 95%
inactive: inhibition [2] -5% | inhibition [3] -2% | outcome [5] | outcome [6] | outcome [7] | outcome [8]

CC(=O)Nc1ccc(C(=O)Nc2ccc(-c3csc(-c4nc5ccccc5[nH]4)c3)cc2)cn1
active: growth inhibition [4] 93%
inactive: growth inhibition [1] -2% | inhibition [2] 11% | inhibition [3] -3% | outcome [5] | outcome [6] | outcome [7] | outcome [8]

CC(=O)Nc1cccc(C(=O)Nc2ccc(-c3cccc(-c4nc5ccc(C(F)(F)F)cc5[nH]4)c3)cc2)c1
inactive: inhibition [3] 2% | outcome [5] | outcome [6] | outcome [7] | outcome [8]
active: growth inhibition [1] 85% | inhibition [2] 81% | growth inhibition [4] 101%

CCCC(C)Nc1nc(C)cc(N[C@@H](CC(C)C)C(=O)NCc2cccc(F)c2)n1 (stereo partly drawn)
inactive: inhibition [2] 1% | inhibition [3] 0% | outcome [5] | outcome [6] | outcome [7] | outcome [8]
active: growth inhibition [1] 63% | growth inhibition [4] 96%

COc1ccc2nccc([C@@H](O)CN3CCC(NC(=O)c4cccc(C(=O)c5ccccc5)c4)CC3)c2c1
active: growth inhibition [1] 99% | growth inhibition [4] 99%
inactive: inhibition [2] 13% | inhibition [3] 2% | outcome [5] | outcome [6] | outcome [7] | outcome [8]

CCOC(=O)c1cc(C(=O)NCCCCN2CCC(c3cn(C)c4ccccc34)CC2)ccc1-c1ccc(C(F)(F)F)cc1
active: growth inhibition [4] 91%
inactive: growth inhibition [1] 6% | inhibition [2] 25% | inhibition [3] -3% | outcome [5] | outcome [6] | outcome [7] | outcome [8]

CCCN1CCc2c(sc3nc(SCC(=O)Nc4ccc(C)cc4)n(-c4ccc(C)cc4)c(=O)c23)C1
active: growth inhibition [1] 71% | growth inhibition [4] 92%
inactive: inhibition [2] 0% | inhibition [3] -5% | outcome [5] | outcome [6] | outcome [7] | outcome [8]

Cn1c(NC2=NC3(c4ccccn4)N=C(Nc4nc5ccccc5n4C)NC3(c3ccccn3)N2)nc2ccccc21 (stereo not drawn)
active: growth inhibition [4] 99%
inactive: growth inhibition [1] 44% | inhibition [2] 12% | inhibition [3] 0% | outcome [5] | outcome [6] | outcome [7] | outcome [8]

CCOc1cccc2nc(NCCCNCc3ccc(Cl)c(Cl)c3)cc(NCCCNCc3ccc(Cl)c(Cl)c3)c12
inactive: inhibition [3] -5% | outcome [5] | outcome [6] | outcome [7] | outcome [8]
active: growth inhibition [1] 58% | inhibition [2] 96% | growth inhibition [4] 98%

COc1ccc(CNC(=O)C2Cc3ccccc3CN2Cc2ccc3ccccc3c2)cc1 (stereo not drawn)
active: growth inhibition [1] 84% | growth inhibition [4] 96%
inactive: inhibition [2] 15% | inhibition [3] -8% | outcome [5] | outcome [6] | outcome [7] | outcome [8]

CN(C)CCNc1cc(-c2ccc3ccccc3c2)nc2ccccc12
inactive: inhibition [2] 24% | inhibition [3] -5% | outcome [5] | outcome [6] | outcome [7] | outcome [8]
active: growth inhibition [1] 58% | growth inhibition [4] 102%

CCNc1cc(C)nc(Nc2ccc(NC(=O)c3ccccc3Cl)cc2)n1
active: growth inhibition [1] 52% | growth inhibition [4] 100%
inactive: inhibition [2] 48% | inhibition [3] -2% | outcome [5] | outcome [6] | outcome [7] | outcome [8]

CCCCCCNC(=O)C1Cc2c([nH]c3ccc(F)cc23)C2(CCN(Cc3ccccc3)CC2)N1 (stereo not drawn)
inactive: growth inhibition [1] 39% | inhibition [2] 11% | inhibition [3] -1% | outcome [5] | outcome [6] | outcome [7] | outcome [8]
active: growth inhibition [4] 97%

CC(C)(C)C(=O)Oc1ccc(CC2NCCc3cc(OC(=O)C(C)(C)C)c(OC(=O)C(C)(C)C)cc32)cc1OC(=O)C(C)(C)C (stereo not drawn)
active: growth inhibition [1] 96% | growth inhibition [4] 97%
inactive: inhibition [2] 3% | inhibition [3] 5% | outcome [5] | outcome [6] | outcome [7] | outcome [8]

O=C(/C=C/c1ccc(Cl)c(Cl)c1)N1CCC(CCN2CCC(c3c[nH]c4ccncc34)CC2)CC1
active: growth inhibition [1] 70% | growth inhibition [4] 101%
inactive: inhibition [2] 13% | inhibition [3] 2% | outcome [5] | outcome [6] | outcome [7] | outcome [8]

O=C(Cc1cnc[nH]1)Nc1cccc(-c2ccc(-c3nc4ccc(F)cc4[nH]3)s2)c1
active: growth inhibition [1] 94% | growth inhibition [4] 101%
inactive: inhibition [2] 4% | inhibition [3] -12% | outcome [5] | outcome [6] | outcome [7] | outcome [8]

CCNc1cc(C)nc(Nc2ccc(C)cc2)n1
active: growth inhibition [1] 85% | growth inhibition [4] 102%
inactive: inhibition [2] 12% | inhibition [3] 3% | outcome [5] | outcome [6] | outcome [7] | outcome [8]

O=C1CC(C(=O)O)CC(=O)N1
active: growth inhibition [1] 88% | growth inhibition [4] 94%
inactive: inhibition [2] -3% | inhibition [3] 6% | outcome [5] | outcome [6] | outcome [7] | outcome [8]

CCOc1cc(C(=O)N[C@@H](Cc2ccccc2)[C@H](O)CNCc2cccc(OC)c2)cc(N2CCCCS2(=O)=O)c1
active: growth inhibition [1] 94% | growth inhibition [4] 97%
inactive: inhibition [2] 3% | inhibition [3] 3% | outcome [5] | outcome [6] | outcome [7] | outcome [8]

O=C(/C=C/c1ccc(Cl)c(Cl)c1)NCCCCCN1CCC(NC(=S)Nc2cccc(Cl)c2)CC1
inactive: growth inhibition [1] 43% | inhibition [2] 24% | inhibition [3] 4% | outcome [5] | outcome [6] | outcome [7] | outcome [8]
active: growth inhibition [4] 99%
